About 83,000 compounds went through this panel and 20% of them were active in at least one assay; those are over-represented in the sample as a whole.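 A percent growth of 40 corresponds to 60% growth inhibition; 0 means no net growth; -100 means all cells died. Active threshold: below 10.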 Calls of active or inactive are those of the source.
Tests used:
Assay in all cases: NCI-60 one-dose screen, 48 h (100 = growth as untreated, 0 = no growth, -100 = all killed)
Conditions in all cases: 10 µM unless noted
SK-MEL-2 melanoma = tested on: SK-MEL-2 melanoma
EKVX NSCLC = tested on: EKVX NSCLC
SN12C renal = tested on: SN12C renal
UO-31 renal = tested on: UO-31 renal
TK-10 renal = tested on: TK-10 renal
ACHN renal = tested on: ACHN renal
CAKI-1 renal = tested on: CAKI-1 renal
A498 renal = tested on: A498 renal
CCRF-CEM leukemia = tested on: CCRF-CEM leukemia
MOLT-4 leukemia = tested on: MOLT-4 leukemia
SR leukemia = tested on: SR leukemia
RPMI-8226 leukemia = tested on: RPMI-8226 leukemia
OVCAR-8 ovarian = tested on: OVCAR-8 ovarian
OVCAR-5 ovarian = tested on: OVCAR-5 ovarian
OVCAR-4 ovarian = tested on: OVCAR-4 ovarian
SK-OV-3 ovarian = tested on: SK-OV-3 ovarian
IGROV1 ovarian = tested on: IGROV1 ovarian
HS 578T breast = tested on: HS 578T breast
NCI/ADR-RES ovarian = tested on: NCI/ADR-RES ovarian

Measured: growth

Fc1ccc(-c2cn3c(-c4c[nH]c5ccc(Br)cc45)csc3n2)cc1
inactive: SK-MEL-2 melanoma 90.5% | EKVX NSCLC 64.9% | SN12C renal 52.4% | UO-31 renal 47.8% | TK-10 renal 80.3% | ACHN renal 49% | CAKI-1 renal 38.3% | A498 renal 91.3% | CCRF-CEM leukemia 70.3% | MOLT-4 leukemia 63.9% | SR leukemia 88.7% | RPMI-8226 leukemia 77.8% | OVCAR-8 ovarian 74.8% | OVCAR-5 ovarian 73.8% | OVCAR-4 ovarian 34.3% | SK-OV-3 ovarian 84.4% | IGROV1 ovarian 63.7% | HS 578T breast 14% | NCI/ADR-RES ovarian 48.7%

COc1ccc(/C=N/NC(=O)c2c(N)nn(C)c2Nc2ccccc2)cc1Oc1ccccc1
inactive: SK-MEL-2 melanoma 101% | EKVX NSCLC 88.1% | SN12C renal 95.5% | UO-31 renal 71.7% | TK-10 renal 102% | ACHN renal 95.8% | CAKI-1 renal 86.6% | A498 renal 98.6% | CCRF-CEM leukemia 94.3% | MOLT-4 leukemia 90.4% | SR leukemia 87.8% | RPMI-8226 leukemia 82.1% | OVCAR-8 ovarian 87.7% | OVCAR-5 ovarian 92.4% | OVCAR-4 ovarian 92.2% | SK-OV-3 ovarian 112% | IGROV1 ovarian 93.5% | HS 578T breast 93.6% | NCI/ADR-RES ovarian 92.6%

CNC(=O)c1cc(Oc2ccc3c(c2)sc2nc(-c4ccc(N(C)C)cc4)cn23)ccn1
active: A498 renal 7.34% | CCRF-CEM leukemia 9.49% | RPMI-8226 leukemia 6.21% | NCI/ADR-RES ovarian 0.629%
inactive: SK-MEL-2 melanoma 59.7% | EKVX NSCLC 53.8% | SN12C renal 43% | UO-31 renal 33% | TK-10 renal 77.2% | ACHN renal 21.7% | CAKI-1 renal 32.3% | MOLT-4 leukemia 15.1% | SR leukemia 13.2% | OVCAR-8 ovarian 14% | OVCAR-5 ovarian 39.4% | OVCAR-4 ovarian 70.7% | SK-OV-3 ovarian 49.2% | IGROV1 ovarian 21.5% | HS 578T breast 44.1%

CC1=C(SCC(=O)OCCCCCC(C)C)C(=O)c2ccccc2C1=O
inactive: SK-MEL-2 melanoma 99.1% | EKVX NSCLC 82.5% | SN12C renal 83% | UO-31 renal 62.9% | TK-10 renal 133% | ACHN renal 85.7% | CAKI-1 renal 80.3% | A498 renal 107% | CCRF-CEM leukemia 91.3% | MOLT-4 leukemia 79.4% | SR leukemia 83.7% | RPMI-8226 leukemia 61% | OVCAR-8 ovarian 92.1% | OVCAR-5 ovarian 113% | OVCAR-4 ovarian 70.1% | SK-OV-3 ovarian 104% | IGROV1 ovarian 79.8% | HS 578T breast 91.8% | NCI/ADR-RES ovarian 100%

COc1ccc([C@H]2C(=O)N(c3cc(OC)c(OC)c(OC)c3)[C@@H]2c2ccc(OC)c(O)c2)cc1
inactive: EKVX NSCLC 46.1% | SN12C renal 30.4% | UO-31 renal 26.9% | TK-10 renal 110% | ACHN renal 28.4% | CAKI-1 renal 24.5% | CCRF-CEM leukemia 18.9% | MOLT-4 leukemia 13.4% | SR leukemia 11.4% | RPMI-8226 leukemia 22.2% | OVCAR-5 ovarian 34.6% | OVCAR-4 ovarian 63.5% | SK-OV-3 ovarian 27.5% | IGROV1 ovarian 28.2% | NCI/ADR-RES ovarian 10.4%
active: SK-MEL-2 melanoma 9.11% | A498 renal -29.9% | OVCAR-8 ovarian 5.81% | HS 578T breast 2.75%

COc1ccc2[nH]cc(/C=N/Nc3ccnc4cc(Cl)ccc34)c2c1
active: SK-MEL-2 melanoma -83.6% | EKVX NSCLC -96.5% | SN12C renal -100% | UO-31 renal -100% | TK-10 renal -96.5% | ACHN renal -100% | CAKI-1 renal -99.9% | A498 renal -98.6% | CCRF-CEM leukemia -42.8% | MOLT-4 leukemia -48.4% | SR leukemia -27.1% | RPMI-8226 leukemia -62.8% | OVCAR-8 ovarian -70% | OVCAR-5 ovarian -100% | OVCAR-4 ovarian -100% | SK-OV-3 ovarian -95.6% | IGROV1 ovarian -94.6% | HS 578T breast -49.6% | NCI/ADR-RES ovarian -60.4%

O=C(N/N=C/c1cc2ccccc2nc1Cl)c1cc(-c2nc3ccccc3[nH]2)nc2ccccc12
inactive: SK-MEL-2 melanoma 82.8% | EKVX NSCLC 93.5% | SN12C renal 99.9% | UO-31 renal 70.7% | TK-10 renal 91.7% | ACHN renal 89% | CAKI-1 renal 71.6% | A498 renal 54.6% | CCRF-CEM leukemia 87.8% | MOLT-4 leukemia 82.2% | SR leukemia 83.6% | RPMI-8226 leukemia 82.7% | OVCAR-8 ovarian 96.3% | OVCAR-5 ovarian 106% | OVCAR-4 ovarian 86.3% | SK-OV-3 ovarian 106% | IGROV1 ovarian 87.5% | HS 578T breast 108% | NCI/ADR-RES ovarian 93.3%

NS(=O)(=O)c1ccc(Nc2nc(N/N=C/c3ccc4c(c3)OCO4)nc(Nc3ccccc3)n2)cc1
inactive: SK-MEL-2 melanoma 55.8% | EKVX NSCLC 73.2% | SN12C renal 54.3% | UO-31 renal 76.8% | TK-10 renal 96.6% | ACHN renal 57.8% | CAKI-1 renal 45.4% | A498 renal 51.1% | CCRF-CEM leukemia 16.3% | MOLT-4 leukemia 11.2% | SR leukemia 20% | RPMI-8226 leukemia 54.3% | OVCAR-8 ovarian 49.7% | OVCAR-5 ovarian 90.8% | OVCAR-4 ovarian 55.5% | SK-OV-3 ovarian 65.7% | IGROV1 ovarian 36.6% | HS 578T breast 52% | NCI/ADR-RES ovarian 90.9%
